15 compounds from PubChem BioAssay AID1508619 (National Center for Advancing Translational Sciences (NCATS), 2020) can be followed below.

Inconclusive results are not listed. A call without a number means that no potency is given here. Active and inactive are the calls of the source. Calls come from the whole dose curve; as a rule, active = well fitted inhibition curve with a large enough effect; inconclusive = small, poorly fitted or top-dose-only effect; inactive = no such curve, though single readings can be large or run the other way.
Potency is the fitted concentration of half-maximal effect.

This experiment is described as follows: Counterscreen qHTS for Identification of Calcium Integrin Binding Protein 1 (CIB1) Competitor. As to conditions: series mostly up to 114 µM. The essentials:
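Compounds (final up to 114 uM) preincubated 15 min at room temperature with 1 uM CIB1-GST in calcium-containing HEPES pH 7.4 buffer; 100 nM scrambled FITC peptide added, and fluorescence polarization (480/540) measured after another 15 min.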
(In general: A counterscreen serves to expose hits that act by an unwanted route or on another target.)
Take `O=C1CCCC2=C1C(c1[nH]ncc1Cl)N=C(Nc1nc3ccccc3o1)N2` (stereo not given): the Potency result was “inactive”.

With `Cc1ccc(Cl)cc1NC(=O)c1nc[nH]c1C(=O)Nc1nc2ccccc2[nH]1`, the Potency entry is “inactive”.

As for `CC(C)(O)CCc1ccc(OCc2cc(-c3cccc(OC(F)F)c3)c3ncccc3c2)cc1`, the Potency result is “inactive”.

On to `O=C1c2c(O)ccc(O)c2C(=O)c2c(NCCNCCO)ccc(NCCNCCO)c21`, for which the Potency is 20 µM (active).

As to `Cc1ccc([S+](=O)([O-])Nc2nn3c(=O)c4ccccc4nc3s2)cc1C`, the Potency entry was “inactive”.

As for `O=S(=O)(Nc1nc2ccccc2s1)c1ccc(NCc2ccc(Br)cc2O)cc1`, the Potency result was “inactive”.

In the case of `NC[C@@H](O)c1ccc(O)c(O)c1`, the Potency entry was “inactive”.

Take `CC(=O)NC(c1cccs1)c1cc(Br)c2cccnc2c1O` (stereo not given): the Potency entry was “inactive”.

As to `O=c1c2ccccc2nc2sc(NS(=O)(=O)c3ccc4c(c3)CCC4)nn12`, the Potency entry is “inactive”.

For the compound `CO[C@@H]1C(N(C)C(=O)c2ccccc2)C[C@H]2O[C@]1(C)n1c3ccccc3c3c4c(c5c6ccccc6n2c5c31)C(=O)NC4=O` (stereo not given in full), the Potency was 22.4 µM (active).

Take `CCc1oc2ccccc2c1C(=O)c1cc(I)c(O)c(I)c1`: the Potency is 100 µM (active).

Turning to `CC(OC(=O)c1ccc(S(C)(=O)=O)c([N+](=O)[O-])c1)C(=O)NC1C2CC3CC(C2)CC1C3` (stereo not given), the Potency result was “inactive”.

Take `O=C(Nc1ccc(S(=O)(=O)N2CCOCC2)cc1)c1cc(Cl)ccc1NS(=O)(=O)c1ccc(Cl)s1`: the Potency result is “inactive”.

With `C[C@@H](NCc1cc2ccccc2[nH]1)c1cccc2ccccc12`, the Potency result is “inactive”.

Take `CCCCCCCCCCCCCCCC[N+](C)(C)CCN(Cc1ccc(OC)cc1)c1ncccn1`: the Potency result was “inactive”.
